Experimental data taken from PubChem BioAssay (NCI).
The panel holds about 83,000 compounds, 20% with a hit somewhere; the sample as a whole holds those more often.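 Values shown are percent growth following 48 h exposure of cells in 96-well plates to a single concentration of compound; below 10 was considered active.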 A number with no mark means an inactive call. Activity calls are given as the source filed them.

Legend:
Experiment in all cases: NCI-60 one-dose screen, 48 h (100 = growth as untreated, 0 = no growth, -100 = all killed)
Details in all cases: 10 µM unless noted
BT-549 breast = tested on: BT-549 breast
MDA-MB-435 melanoma = tested on: MDA-MB-435 melanoma
SW-620 colon = tested on: SW-620 colon
MCF7 breast = tested on: MCF7 breast
HCT-116 colon = tested on: HCT-116 colon
HCC-2998 colon = tested on: HCC-2998 colon
KM12 colon = tested on: KM12 colon

SMILES	growth (BT-549 breast)	growth (MDA-MB-435 melanoma)	growth (SW-620 colon)	growth (MCF7 breast)	growth (HCT-116 colon)	growth (HCC-2998 colon)	growth (KM12 colon)
COc1cc2cn3c4ccc(O)cc4nc(N)c3c2cc1OC	20.6%	12.4%	26.1%	6.3% (active)	-50.7% (active)	27.2%	37.9%
Clc1ccc(-n2cnc3c(Cl)ncnc32)cc1Cl	90.3%	99.3%	78.6%	89.8%	61.1%	-75% (active)	95%
COC(=O)[C@]1(CCSC)N[C@H](c2cn(-c3ccccc3)nc2C)[C@@H]2C(=O)N(c3ccccc3)C(=O)[C@@H]21	95.5%	106%	107%	98.5%	98.3%	95.2%	107%
COc1cccc2c1O/C(=C\c1c([N+](=O)[O-])ncn1C)C2=O	98%	91.6%	105%	88.4%	83.3%	105%	105%
N#CCNc1ccccc1N	87.2%	106%	100%	88.8%	85.3%	96.9%	94%
O=NC1CC=CCC1c1ccccc1 (stereo not given)	105%	112%	105%	108%	95.6%	104%	112%
Cn1cc(-c2nc(-c3c[nH]c4ncccc34)cs2)c2cccnc21	64.7%	5.79% (active)	60.4%	59%	41.7%	76.1%	52.1%
CCCCCCCCCCSc1ncnc2nc[nH]c12	75.8%	76.6%	86.5%	75.9%	48.8%	78.1%	85.1%
O=C(CCc1nnc(Cn2ccnc2)o1)c1nc2ccccc2[nH]1	114%	111%	109%	106%	106%	108%	111%
O=C1OCC/C1=C\OCCCO/C=C1\CCOC1=O	96.9%	104%	109%	104%	109%	114%	114%
O=C(/C=C/c1ccccc1)CC(c1ccccc1)N1CCOCC1 (stereo not given)	-79.4% (active)	11.8%	-16.7% (active)	11.1%	-97% (active)	20.8%	-81% (active)
COC(=O)[C@]1(CCSC)N[C@H](c2cn(-c3ccccc3)nc2C)[C@@H]2C(=O)N(c3ccc(C)cc3)C(=O)[C@@H]21	82.8%	105%	106%	102%	92.5%	96.4%	104%
Cc1cc(NC(=O)Nc2cc(Cl)ccc2C)no1	147%	110%	110%	84.4%	104%	99.3%	107%
O=C1/C(=C/c2ccc3cccc(Cl)c3n2)SC(=S)N1CCc1ccc(O)cc1	95.2%	85.5%	95%	86.3%	99.2%	118%	84.8%
O=[N+]([O-])c1cnc(Sc2ccncn2)c([N+](=O)[O-])c1	111%	91.1%	26.4%	56.1%	-59% (active)	102%	107%
c1ccc(-c2nnc(Nc3nnc(-c4ccccc4)s3)s2)cc1	106%	106%	98%	67.6%	97.9%	108%	113%
COc1ccc2c(c1)/C(=C\c1c[nH]c3ccc(F)cc13)C(=O)N2	106%	91.5%	107%	60.3%	80%	92.7%	21.1%
CC(=O)c1nc2ccccc2n1CCn1cc(CC(N)C(=O)O)c2ccccc21 (stereo not given)	105%	101%	114%	75.3%	106%	102%	104%
O=C1CN(CO)C(=O)CN1CO	113%	103%	95.9%	101%	103%	104%	105%

SMILES	growth (BT-549 breast)	growth (MDA-MB-435 melanoma)	growth (SW-620 colon)	growth (MCF7 breast)	growth (HCT-116 colon)	growth (HCC-2998 colon)	growth (KM12 colon)
O=C(Nc1ccccc1Cl)c1cnc2ccc(C3CCNCC3)cn12	97.8%	86%	96.6%	83.6%	58.2%	123%	110%
CCC1=C(c2ccc(OC)cc2)C(C)(C)Oc2c1ccc(O)c2CN1CCCC1	40.9%	2.88% (active)	3.45% (active)	-73.1% (active)	-21.4% (active)	-89.7% (active)	-9.53% (active)
ClC1=C(Cl)C(=C2C(Cl)=C(Cl)C(Cl)=C2Cl)C(Cl)=C1Cl	107%	105%	102%	90.3%	101%	109%	104%
O=C(Nc1ncc([N+](=O)[O-])s1)c1cccc([N+](=O)[O-])c1	35.8%	31.4%	73.4%	50.7%	34.1%	28.7%	62.9%
CCCCCCCC/C=C\CCCCCCCCOc1ccccc1CC(=O)NCC[N+]1(C)CCCC1	94.5%	71.2%	78.9%	82.6%	74.7%	74.8%	51.8%
S=C(Nc1ccc(C2=NCCN2)cc1)Nc1ccc(C2=NCCN2)cc1	87.9%	102%	107%	103%	107%	104%	101%
Cc1ccccc1-c1cc(Cc2ccccc2O)c(=O)[nH]n1	112%	109%	116%	103%	93.5%	124%	98.1%
Clc1ccc([C@@H]2C[C@@H]3Cc4cc(Br)c5ccccc5c4N2O3)c(Cl)c1	97.7%	4.61% (active)	55.4%	34%	76.6%	87%	66.7%
NC(N)=N/N=C(/c1ccccc1)c1ccc(Cl)cc1	70.2%	-54.4% (active)	47.6%	11.3%	24.9%	–	28.3%
CCC1(c2ccccc2)Oc2ccccc2-n2c(C#N)c3ccccc3c2C1=O (stereo not given)	104%	106%	107%	85.1%	86.7%	–	102%
O=C(/C=C/c1ccccc1Cl)c1ccc(O)cc1	55.8%	25.1%	40.9%	15%	13.3%	113%	6.77% (active)
Cc1cc(N2CCOCC2)nc(N2CCOCC2)n1	73.6%	96.4%	102%	90.7%	92.2%	–	107%
CCOC(=O)/C=C(/C)Sc1cc(O)c2ccccc2c1O	-37.1% (active)	-82.2% (active)	-40.2% (active)	-75.9% (active)	122%	–	3.07% (active)
O=C(/C(=C/c1cccc([N+](=O)[O-])c1)c1ccccc1)c1ccccc1	33.1%	7.47% (active)	10.9%	26.7%	8.24% (active)	–	18.3%
COc1ccc(-c2csc(NC(=O)c3cc(O)c(O)c(O)c3)n2)cc1	66.9%	64.4%	56.8%	60.6%	49.5%	–	84.8%
CCCCSc1cc(C)nc(N)n1	88.8%	97.2%	97.8%	94.5%	90.7%	–	98.8%
COc1cc(/C=C/C(=O)c2c(-c3ccc(Cl)cc3)nc3sc(C)nn23)cc(OC)c1OC	79.3%	73.9%	59.6%	38.1%	50.2%	–	73.6%
COc1cc2c(C#N)n3c(c2cc1OC)C(=O)C(c1ccccc1)Oc1ccccc1-3 (stereo not given)	-7.13% (active)	55.5%	87.6%	93.9%	27.9%	–	23.4%
